Most compounds without a hit are left out; they make up all but 2.1% or so of the library.
KKLEB cytotox: counter-screen for CF NF-kB inhibitors: cytotoxicity | AID 602141 | actives 0.36% (n = 360,000) | activity change (cytotoxicity), % at 5 µM | KKLEB CF airway cells viability, ATPlite luminescence, overnight; active compounds read low; cells stimulated with P. aeruginosa culture filtrate;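 active means corrected activity change at or below -50% at 5 µM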
EWS-Fli block: blocks EWS/Fli oncoprotein-driven transcription; AID 651661; A673 NR0B1-luciferase reporter, viability-normalised; actives 0.67% (n = 350,000); inhibition, % at 12.6 µM;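 active means mean inhibition of at least 50% after viability correction, with every replicate also passing that limit; inconclusive means mean reaches 50% but only one of two replicates passes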;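 further: firefly luciferase signal divided by Alamar Blue viability fluorescence both relative to DMSO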
PAX8 reporter: inhibitors of PAX8 transcriptional activity in RMG-I cells; RMG-I TPO-luciferase reporter, SteadyGlo, 24 h; inhibition, % at 12.6 µM; actives 1.2% (n = 360,000); AID 652154;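 active means mean replicate inhibition at least 60% with every replicate also reaching 60%; inconclusive means only one of the two criteria is met; inactive means mean below 60% and not all replicates reaching 60%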;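 further: luciferase light reporting Pax8 driven TPO promoter activity; plate controls were median of neutral control wells for no effect and mitoxantrone controls for full effect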
CF NFkB inh: cystic fibrosis NF-kB activation inhibition. inhibition, % at 5 µM. actives 0.86% (n = 360,000). KKLEB NF-kB-GFP reporter, PAF-induced, GFP fluorescence overnight;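 active means at least 50% inhibition at 5 µM, scaled per plate between neutral and stimulator controls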;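 further: PAF is a Pseudomonas aeruginosa culture filtrate used as stimulus; plate controls were PAF-stimulated DMSO wells for no effect and unstimulated DMSO wells for full effect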
HIF-2a inh: inhibitors of HIF-2a; 786-0 RCC cells HIF-2a reporter, luciferase luminescence, overnight; inhibition, % at 18.8 µM; actives 0.72% (n = 360,000);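 active means inhibition of the luminescence signal of 40% or more relative to plate controls, in a single-dose primary screen at 18.75 µM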
Mdm2 MdmX conf: confirmation of inhibitors of human Mdm2/MdmX interaction, set 2. shares compounds with HIF-2a inh. SaOS-2 split-luciferase Mdm2/MdmX complementation, luminescence. inhibition, % at 8 µM. actives 99% (n = 740). AID 504601;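 active means mean inhibition of the luminescence signal across two replicates at or above 26 percent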
Target sequence (O15151 whole entry, looked up): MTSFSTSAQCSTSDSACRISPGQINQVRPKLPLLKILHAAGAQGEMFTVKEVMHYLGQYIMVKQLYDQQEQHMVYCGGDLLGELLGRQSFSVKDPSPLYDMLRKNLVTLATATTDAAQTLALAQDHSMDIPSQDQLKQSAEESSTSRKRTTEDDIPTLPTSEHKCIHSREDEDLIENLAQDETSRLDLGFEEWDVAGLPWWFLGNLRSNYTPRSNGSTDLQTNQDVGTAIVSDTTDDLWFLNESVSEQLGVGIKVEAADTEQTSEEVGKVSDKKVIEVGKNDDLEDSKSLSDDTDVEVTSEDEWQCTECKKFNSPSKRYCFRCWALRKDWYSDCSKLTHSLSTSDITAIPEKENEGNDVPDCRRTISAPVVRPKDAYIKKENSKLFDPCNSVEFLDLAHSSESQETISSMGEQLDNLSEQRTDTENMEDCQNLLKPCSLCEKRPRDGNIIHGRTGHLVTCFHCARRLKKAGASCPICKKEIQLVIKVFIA
Target sequence (Q00987 whole entry, looked up): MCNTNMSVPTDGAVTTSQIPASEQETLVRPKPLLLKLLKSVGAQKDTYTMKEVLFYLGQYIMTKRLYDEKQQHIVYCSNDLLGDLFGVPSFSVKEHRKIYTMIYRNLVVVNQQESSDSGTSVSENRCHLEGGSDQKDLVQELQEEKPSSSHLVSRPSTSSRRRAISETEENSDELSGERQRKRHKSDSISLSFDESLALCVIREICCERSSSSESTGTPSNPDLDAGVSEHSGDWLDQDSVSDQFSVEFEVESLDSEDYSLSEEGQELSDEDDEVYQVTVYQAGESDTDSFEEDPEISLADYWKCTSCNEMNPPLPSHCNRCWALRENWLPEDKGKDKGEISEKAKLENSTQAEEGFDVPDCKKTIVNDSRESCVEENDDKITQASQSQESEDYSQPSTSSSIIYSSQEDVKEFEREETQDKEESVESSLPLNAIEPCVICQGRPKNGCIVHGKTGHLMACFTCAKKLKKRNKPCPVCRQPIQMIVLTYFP
HIF-2a inh conf: confirmation of HIF-2a inhibitors; 786-0 RCC cells, HIF-2a luciferase reporter luminescence, overnight; actives 56% (n = 1,800); inhibition, % at 18.8 µM; AID 651580; shares compounds with HIF-2a inh;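 active means mean inhibition across four replicates of at least 40 percent at the single tested concentration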
HIF-1a cs: HIF-1a inhibition counter-screen for HIF-2a hits; inhibition, % at 18.8 µM; AID 651589; shares compounds with HIF-2a inh; MiaPaCa-2 HIF-1a luciferase reporter, desferoxamine, overnight; actives 72% (n = 1,800);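 active means mean inhibition of the reporter signal across four replicates at the single tested dose of 50% or more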
* hit, by the source's call; ? = inconclusive; nt = not tested or not shown.

SMILES	KKLEB cytotox	EWS-Fli block	PAX8 reporter	CF NFkB inh	HIF-2a inh	HIF-2a inh conf	HIF-1a cs	others
CCCNC(=O)N1[C@H](CO)[C@H](c2ccc(C3=CCCCC3)cc2)[C@@H]1CNC(C)C	nt	-1.9	nt	nt	nt	nt	nt
C[C@@H]1CN([C@@H](C)CO)C(=O)c2cccc(NC(=O)c3ccncc3)c2O[C@H]1CN(C)C(=O)Nc1ccc(F)cc1	nt	5.7	-0.1	nt	nt	nt	nt
CC(C)NC(=O)N1CCCCN2[C@H](CO)[C@H](c3ccc(C#Cc4ccccc4F)cc3)[C@@H]2C1	nt	3.1	1.5	nt	nt	nt	nt
CO[C@@H]1CN(C)C(=O)c2cc(NC(=O)c3cc(C)on3)ccc2OC[C@@H](C)N(CC2CC2)C[C@H]1C	nt	6.0	4.6	nt	nt	nt	nt
CCCNC(=O)Nc1ccc2c(c1)C(=O)N(C)[C@@H]1CC[C@H](CC(=O)NCC3CCCCC3)O[C@@H]1CO2	nt	-6.0	-2.5	nt	nt	nt	nt
C[C@H]1CN([C@@H](C)CO)C(=O)c2ccccc2-c2ccccc2CO[C@@H]1CN(C)C(=O)NC1CCCCC1	nt	-11.0	-3.3	nt	nt	nt	nt
COc1ccc(/C=C2\SC(=S)N(CCC(=O)N(CCO)c3ccccc3)C2=O)cc1OC	8.8	21.1	-6.1	16.0	12.0	nt	nt
Cc1ccc(CNC(=O)C(=O)NCCC2CCCCN2S(=O)(=O)c2ccc(C)cc2)cc1 (stereo not given)	8.7	4.1	17.0	-14.9	21.3	nt	nt
COCC(=O)Nc1ccc2c(c1)[C@H]1C[C@@H](CC(=O)NCc3ccccc3OC)O[C@@H](CO)[C@H]1O2	nt	0.4	nt	nt	nt	nt	nt
CCOc1ccc(Nc2nc(N)nc(CCl)n2)cc1	-67.7*	48.4	109.9*	80.5*	-125.1	nt	nt	Mdm2 MdmX conf=103.5*
CCOC(=O)C(=Cc1cc(=O)c(OC)co1)C(=O)OCC	27.8	70.1*	22.4	84.9*	93.7*	99.5*	105.8*
COc1ccc(S(=O)(=O)N(C)C[C@@H]2OCCCC[C@H](C)Oc3ccc(NS(=O)(=O)c4ccc(F)cc4)cc3C(=O)N([C@H](C)CO)C[C@@H]2C)cc1	nt	22.1	48.1	nt	nt	nt	nt
CS(=O)(=O)c1ncc(Cl)c(C(=O)Nc2ccc3ccccc3c2)n1	-99.6*	84.2*	88.6*	89.1*	94.8*	97.3*	91.5*
O=S(=O)(c1ccccc1)c1ncc(C(F)(F)F)cc1Cl	-85.5*	5.4	-3.4	88.7*	96.2*	3.8	13.5
Cc1cc(Cl)n2nc(C)c(-c3ccc(Cl)cc3)c2n1	-29.6	47.1	80.9*	33.1	66.5*	8.8	100.1*
C[C@@H]1CN([C@H](C)CO)C(=O)c2cc(C#CC3CCCCC3)cnc2O[C@H]1CN(C)S(C)(=O)=O	nt	-34.7	-11.5	nt	nt	nt	nt
COC(=O)c1c(-c2ccccc2)csc1NC(=O)c1c(-c2ccccc2)noc1C	-9.7	-38.2	18.3	-13.0	-3.5	nt	nt	Mdm2 MdmX conf=99.1*
COc1ccc(C2C(O)C(c3c[nH]c4ccccc34)=NN2C(=O)CCl)cc1 (stereo not given)	-88.9*	62.2*	117.4*	97.8*	92.9*	87.9*	106.4*
CC(=NNC(=S)Nc1ccccc1)c1ccccn1	-7.0	-4.4	29.4	30.8	71.2*	-79.9	-330.1
CCN(CC(=O)Nc1ccc(NC(C)=O)cc1)C(=O)/C=C/c1ccc(S(=O)(=O)N2CCCCCC2)cc1	-15.9	nt	2.8	15.8	42.4*	16.0	28.0
CCn1nc(C)cc1-c1nnc(Sc2ncc([N+](=O)[O-])s2)n1C	-82.1*	69.2*	78.0*	94.6*	96.0*	nt	nt	Mdm2 MdmX conf=103.5*
CCC1CCCCN1CCCNC(=O)C1CCN(Cc2nc(-c3ccc(Cl)cc3)oc2C)CC1 (stereo not given)	-16.9	nt	nt	8.5	15.8	nt	nt	Mdm2 MdmX conf=102.5*
CCOC(=O)C(C)(C)N(Cc1ccc(C)cc1)S(=O)(=O)c1ccc(Cl)c([N+](=O)[O-])c1	6.5	72.6*	-1.8	-1.9	60.8*	23.0	104.6*
Cc1ccc(CS(=O)(=O)c2ncc(Cl)c(C(=O)Nc3ccc(OC(F)F)cc3)n2)cc1	-99.6*	48.9	21.2	94.4*	92.7*	nt	nt	Mdm2 MdmX conf=103.2*
N#Cc1c(N)n(C2CCCCC2)c2nc3ccccc3nc12	-20.6	nt	nt	16.8	41.7*	16.5	76.9*
SMILES	KKLEB cytotox	EWS-Fli block	PAX8 reporter	CF NFkB inh	HIF-2a inh	HIF-2a inh conf	HIF-1a cs	others
Cn1nnnc1Sc1ncnc2scc(-c3cccs3)c12	nt	nt	nt	nt	nt	nt	nt	Mdm2 MdmX conf=102.7*
CCCCCCCCNCCS(=O)(=O)NCCCCCCCC	-21.7	11.9	15.2	19.2	51.1*	9.5	105.5*
CCOc1ccc(C(=O)Nc2cccc(C(=O)O)c2C)cc1Cl	4.7	22.7	36.4	3.2	54.2*	54.4*	13.3
COc1ccc(OCc2nc(N)nc(Nc3ccccc3OC)n2)cc1	-4.6	nt	18.3	-1.8	-18.1	nt	nt
CC(/C=C1\SC(=O)N(CCCC(=O)O)C1=O)=C\c1ccccc1	4.9	nt	33.2	17.0	91.1*	98.8*	101.0*
COc1c(OC)c(O)c2c(=O)c(O)c(-c3ccccc3)oc2c1OC	-5.2	2.8	nt	-14.3	-31.0	nt	nt
Cc1ccc(C(=O)c2c(NC(=O)CSc3nnc(N)s3)sc3c2CCCC3)cc1	8.3	20.6	-18.6	-6.7	61.0*	2.4	63.1*
COc1ccc(NC(=O)c2cc(CC(C)C)nc3ccccc23)cc1	1.5	10.7	56.0	5.1	12.3	nt	nt	Mdm2 MdmX conf=98.0*
Cc1nnc(NC(=O)c2nc(S(=O)(=O)Cc3ccccc3C)ncc2Cl)s1	-92.3*	nt	23.5	98.8*	91.4*	10.4	104.5*	Mdm2 MdmX conf=103.0*
N#Cc1cc2c(nc1SC1CC(=O)N(c3ccccc3)C1=O)CCC2 (stereo not given)	-3.6	nt	nt	8.6	59.3*	82.6*	62.9*
CC(C)CC#Cc1cnc2c(c1)C(=O)N([C@@H](C)CO)C[C@@H](C)[C@H](CN(C)Cc1ccccc1F)O2	nt	9.3	nt	nt	nt	nt	nt
O=C(O)c1c(NC(=O)N2CCOCC2)sc2c1CCCC2	-15.6	-9.7	-15.3	-8.2	54.9*	-12.2	0.7
COc1ccc(-c2csc3ncnc(N4CCN(S(=O)(=O)c5cccc(C(F)(F)F)c5)CC4)c23)cc1	-3.0	-13.1	-5.1	2.3	-10.0	nt	nt
CO[C@@H]1CN(C)C(=O)c2cc(NC(=O)C3CC3)ccc2OC[C@@H](C)N(CC2CCOCC2)C[C@@H]1C	nt	-7.2	-6.2	nt	nt	nt	nt
Cc1ccc(C)c(N=Nc2ccc(O)c3ncccc23)c1	8.4	nt	-6.7	-20.7	16.5	nt	nt	Mdm2 MdmX conf=100.0*
Cc1ccc(NC(=O)c2cc(CC(C)C)nc3ccccc23)cc1	-19.0	21.2	38.5	-16.6	17.6	nt	nt	Mdm2 MdmX conf=93.7*
COC(=O)CSc1nnc(-c2sc3ccccc3c2Cl)o1	7.7	nt	nt	0.4	90.5*	95.2*	69.0*
C[C@@H]1CN([C@H](C)CO)C(=O)c2cccc(NC(=O)Nc3ccc(F)cc3)c2O[C@@H]1CN(C)S(=O)(=O)c1cn(C)cn1	nt	-1.2	-9.6	nt	nt	nt	nt
O=C1c2ccccc2C(=O)c2c1cccc2N(CCO)CCO	-4.5	-27.4	-8.3	-12.2	-49.3	nt	nt
